ALDH1A1 inh – qHTS Assay for Inhibitors of Aldehyde Dehydrogenase 1 (ALDH1A1). Potency, µM (top dose mostly 75.3 µM), for inactives: at the top dose activity, negative = inhibition, usual class: inhibitors. AID 1030, 2008. Purified ALDH1A1, NADH fluorescence, propionaldehyde substrate. hit rate 7.3% among 220,000. Aldehyde dehydrogenase 1A1 (Homo sapiens), P00352; active = well fitted inhibition curve with a large enough effect, not every such curve was filed as active; inconclusive = small, poorly fitted or top-dose-only effect, or another doubt; inactive = no such curve, though single readings can be large or run the other way;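 also: potency is read from the fitted curve at half-maximal effect; plate controls were no enzyme wells and a reference inhibitor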
GLA inh pH 4.5 – qHTS Assay for Inhibitors of Human alpha-Galactosidase at pH 4.5. 230,000 tested, under 10 active. purified enzyme, 4-MU-alpha-Gal fluorescence, pH 4.5. activity change, negative = inhibition, % at 105 µM;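 also: 0% = full activity with enzyme and -100% = basal without enzyme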
Target sequence (P06280 whole entry, looked up): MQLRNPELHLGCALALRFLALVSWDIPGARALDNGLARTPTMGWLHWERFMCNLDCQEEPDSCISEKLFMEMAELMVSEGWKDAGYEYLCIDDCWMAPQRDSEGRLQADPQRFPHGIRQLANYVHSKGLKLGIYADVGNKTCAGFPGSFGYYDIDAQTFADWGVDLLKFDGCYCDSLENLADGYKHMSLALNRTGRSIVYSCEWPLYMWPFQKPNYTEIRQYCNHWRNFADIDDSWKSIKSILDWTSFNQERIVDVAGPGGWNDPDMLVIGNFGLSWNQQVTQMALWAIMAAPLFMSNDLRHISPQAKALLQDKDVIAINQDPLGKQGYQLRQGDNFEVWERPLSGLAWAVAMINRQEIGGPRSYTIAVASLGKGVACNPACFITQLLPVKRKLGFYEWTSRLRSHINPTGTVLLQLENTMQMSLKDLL
HPGD inh – qHTS Assay for Inhibitors of HPGD (15-Hydroxyprostaglandin Dehydrogenase). 15-hydroxyprostaglandin dehydrogenase [NAD(+)] (Homo sapiens), P15428. purified HPGD, NADH fluorescence kinetic, PGE2 substrate. Potency, µM, inactives show at the top dose activity change, negative = inhibition, actives largely listed as inhibitors. hit rate 4.3% among 150,000. AID 894, 2007; active = well fitted inhibition curve with a large enough effect, not every such curve was filed as active; inconclusive = small, poorly fitted or top-dose-only effect, or another doubt; inactive = no such curve, though single readings can be large or run the other way; also: potency is read from the fitted curve at half-maximal effect
Target sequence (P15428 whole entry, looked up): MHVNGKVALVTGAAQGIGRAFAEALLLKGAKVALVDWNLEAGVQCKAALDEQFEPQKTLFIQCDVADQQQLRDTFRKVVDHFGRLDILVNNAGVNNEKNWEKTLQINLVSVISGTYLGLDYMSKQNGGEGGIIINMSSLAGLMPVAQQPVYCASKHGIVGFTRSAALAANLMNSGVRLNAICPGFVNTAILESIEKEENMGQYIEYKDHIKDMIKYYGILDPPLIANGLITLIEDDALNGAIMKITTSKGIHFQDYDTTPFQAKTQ
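20 nM HPGD preincubated 15 min at room temperature with compound in 50 mM Tris-HCl pH 8, 0.01% Tween 20. Started with 1 mM NAD+ and 30 uM prostaglandin E2; NADH fluorescence (360/450 nm) read 5 times over 30-s intervals, last minus first.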
PNC assembly inh – High Content Assay for Compounds that inhibit the Assembly of the Perinucleolar Compartment | AID 2417, 2010 | activity change (PNC), negative = inhibition, % at 10 µM | hit rate 3.1% among 140,000 | PC3M PTB-GFP, PNC prevalence imaging, 16 h; stronger effect = lower value;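 active = readout at or below -70, meaning at least 70% loss of cells showing the perinucleolar compartment, a nuclear body marking cancer cells; inconclusive = readout between -30 and a set limit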;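 also: plate controls were DMSO wells for no effect and camptothecin positive control wells for full effect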
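Read-out is percentage of cells bearing a perinucleolar compartment, from automated 20x imaging of fixed, Hoechst-stained PC3M PTB-GFP cells. Cells were seeded 4 h, then exposed 16 h to compound (23 nl of library stock) in duplicate plates.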
12-hLO inh – qHTS Assay for Inhibitors of 12-hLO (12-human lipoxygenase); Polyunsaturated fatty acid lipoxygenase ALOX12 (Homo sapiens), P18054; hit rate 0.12% among 150,000; purified 12-hLO, xylenol orange hydroperoxide absorbance; Potency, µM (series often up to 57.1 µM), for inactives: top-dose activity change, negative = inhibition, most hits filed as inhibitors; also: potency is read from the fitted curve at half-maximal effect; nearly all actives have a fitted effect of over 55% in size
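Hydroperoxide output read as Fe(III)-xylenol orange absorbance, 573-to-405 nm ratio, after 30 min reaction with 40 uM arachidonic acid. Enzyme: 150 nM purified human 12hLO, 15 min compound preincubation; 25 mM Hepes pH 7.0, room temperature.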
aGal spleen mod – qHTS Assay for Inhibitors and Activators of Human alpha-Galactosidase From Spleen Homogenate; Alpha-galactosidase A (Homo sapiens), P06280; Potency, µM (titrated, usually from 80 µM), for the others: at the top dose activity change, negative = inhibition, usual class: inhibitors; hit rate 0.008% among 240,000; human spleen homogenate, 4MU-alpha-Gal fluorescence, 40 min;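 also: potency is read from the fitted curve at half-maximal effect; 0% = enzyme with vehicle and -100% = no enzyme basal signal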
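qHTS titration in buffer at pH 5.0. Alpha-galactosidase activity in spleen homogenate was measured via 4-methylumbelliferone release from 1 mM fluorogenic substrate after 40 min at 37C and a pH 10 stop. AC50 came from Hill fits of control-normalized data.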
Starred values were filed as active, the others as inactive; ? = inconclusive; · = no result given; ! = not active in a repeat; [ ] = dose if it differs, or a comment. Shown are actives, neighbours in structure and some others; about 10% of the full set was active somewhere. Unless noted, calls follow the shape of the dose curve; as a rule, active = well fitted curve in the direction sought with a large enough effect; inconclusive = small, poorly fitted or top-dose-only effect, or another doubt; inactive = no such curve, though single readings can be large; an effect the other way counts as inactive or inconclusive. Unless noted, % is scaled to controls: 0 for no effect and ±100 for the full control effect.

SMILES	ALDH1A1 inh	GLA inh pH 4.5	HPGD inh	PNC assembly inh	12-hLO inh	aGal spleen mod
CCCCCCn1c(SCCCC)nc2c1c(=O)[nH]c(=O)n2C	-9.9%	0.4	-11.3%	10.1	-1.0%	-1.3%
Cc1noc(NC(=O)c2ccccc2)c1C#N	10µM*	-4.9	-26.8%	-17.9	2.6%	8.2%
O=c1nc(NCc2ccco2)sc2ncccc12	3.6%	-4.4	?	32.9	-0.8%	-0.3%
C=CCn1c(=O)/c(=C2/Sc3ccccc3N2CC)s/c1=C1/C(=O)NN=C1C	20µM*	-4.9	·	·	·	15.3%
Cc1cc(/C=C2/NC(=S)NC2=O)c(C)n1-c1cccnc1	-4.4%	-8.6	·	·	·	-7.5%
Cc1cc(/C=C2/NC(=O)N(c3ccccc3)C2=O)c(C)n1-c1cccnc1	4.47µM*	-7.6	-18.4%	-12.3	-2.8%	-1.1%
COc1ccc2c(c1)O[C@@H](c1cccc(C(F)(F)F)c1)[C@H](OC(=O)Nc1cc(OC)c(OC)c(OC)c1)C2=O	4.6%	-2.9	-10.8%	·	·	-8.9%
NC(=O)CCN1CCCCC1	3.5%	-11.1	·	·	·	4.0%
Cc1ccnc(N=Cc2nc(-c3ccccc3Br)oc2O)c1	3.98µM*	-2.0	·	·	·	-12.5%
COc1ccc(S(=O)(=O)N(CCCN2CCOCC2)Cc2cccc3ccccc23)cc1	6.31µM*	-14.7	-22.3%	?	3.0%	-0.3%
Cc1cccc(O)c1	10.4%	-1.8	-5.0%	·	-2.6%[0.00818 µM]	7.4%
CCOC(=O)CSc1ccc(S(=O)(=O)N(CC)CC)cc1[N+](=O)[O-]	-14.8%	-21.1	·	·	·	7.5%
CSCC[C@H](NC(=O)[C@H](Cc1ccccc1)NC[C@@H](NC[C@@H](N)CS)C(C)C)C(=O)O	-10.5%	·	·	·	·	-14.6%
C=CCn1c(NCCO)nc2sc3c(c2c1=O)CCC3	-2.7%	-8.0	-7.3%	-113.6*	-5.6%	3.6%
O=C(CCCCn1c(=S)[nH]c2ccsc2c1=O)NCc1ccco1	5.4%	2.1	14.1µM*	40.0	2.6%	4.6%
O=c1cc(-c2ccc(O)cc2)oc2cc(O[C@@H]3O[C@H](CO)[C@H](O)[C@H](O)[C@H]3O)cc(O)c12	·	·	·	·	·	0.8%
C/C=C(/C)C(=O)O[C@H]1CC(C)=CC(=O)[C@@]2(C)CC[C@@](O)(C(C)C)[C@H]12	·	·	·	·	·	6.1%
CCC(=O)OCCNc1cc(Sc2nc3ccccc3[nH]2)c2nonc2c1[N+](=O)[O-]	-20.3%	-9.1	7.08µM*	31.5	-23.6%	2.0%
Cn1cccc1C(=O)NC(=O)COC(=O)c1ccccc1O	?	-9.7	?	-3.5	-5.5%	-3.1%
CCOc1cc(/C=N/NC(=O)CSc2nncn2C)ccc1OCc1ccccc1	-5.8%	-6.1	-18.4%	-96.3*	2.8%	9.6%
CC(C)(C)NC(=O)CN(CCc1ccccc1)C(=O)c1csnn1	-3.0%	8.3	·	·	·	1.9%
CC(C)C[C@H](NC(=O)[C@@H]1CCCN1C(=O)[C@H](Cc1ccccc1)NC(=O)[C@H](C)NC(=O)[C@H](CCC(=O)O)NC(=O)[C@H](C)NC(=O)[C@H](CO)NC(=O)[C@H](CCC(=O)O)NC(=O)[C@H](CC(=O)O)NC(=O)[C@H](CCC(=O)O)NC(=O)[C@H](C)NC(=O)CNC(=O)[C@H](CC(N)=O)NC(=O)[C@@H]1CCCN1C(=O)[C@H](Cc1ccc(O)cc1)NC(=O)[C@@H](NC(=O)[C@H](CCCCN)NC(=O)[C@@H](NC(=O)[C@@H]1CCCN1C(=O)[C@@H](N)CCCNC(=N)N)C(C)C)C(C)C)C(=O)N[C@@H](CCC(=O)O)C(=O)N[C@@H](Cc1ccccc1)C(=O)O	·	·	·	·	·	-4.8%
Nc1nc(SCC(=O)Nc2cc(S(=O)(=O)N3CCOCC3)ccc2Cl)n[nH]1	-6.3%	12.8	·	·	·	-2.5%
Cc1ccc(OCC(=O)N(Cc2ccc(N(C)C)cc2)C2CCS(=O)(=O)C2)cc1C (stereo not drawn)	·	-3.6	·	·	·	-13.0%
BrC(Br)C(Br)Br	12.4%	·	-2.4%	·	1.5%	-11.7%
SMILES	ALDH1A1 inh	GLA inh pH 4.5	HPGD inh	PNC assembly inh	12-hLO inh	aGal spleen mod
Cc1ccccc1OCCCCCNCCO	?	-6.2	-3.3%	?	8.2%	-4.8%
O=C(Cc1cc(=O)[nH][nH]1)N/N=C/c1c(Cl)cccc1Cl	11.2µM*!	13.3	14.1µM*	?	-7.8%	-4.4%
O=C(c1ccc(Cl)cc1)N1CCN(C(=O)c2ccco2)CC1	25.1µM*	4.5	-4.8%	-100.0*	0.1%	-7.7%
OC[C@H](S)CS	0.1µM*	·	-10.0%	·	-7.2%[11.4 µM]	·
Nn1c(SCC(=O)NC2CCCCC2)nnc1C1CC1	23.8µM*	2.2	-10.4%	?	1.9%	7.0%
CCCc1cc(=O)n2[nH]c(-c3ccccc3)cc2n1	?	1.9	?	-100.0*	6.5%	0.3%
CCN(CC)S(=O)(=O)c1ccc(N2CCCC2)c(NC(=O)c2ccncc2)c1	15.8µM*	-6.3	·	·	·	1.8%
Nc1nc(CSc2ncn(-c3ccccc3)n2)cs1	-10.1%	-6.4	-14.3%	?	1.8%	-7.0%
COc1ccc(NC(=S)NCCCCCC(=O)C[N+](=O)[O-])cc1	2.51µM*	0.7	·	·	·	-3.6%
Clc1ccc(C2CC(c3ccco3)n3ncnc3N2)cc1Cl (stereo not drawn)	31.6µM*	0.8	-3.3%	-0.4	-4.5%	-1.5%
CC(C)(C)NC(=O)Cn1c(=O)n(CC(=O)NC(C)(C)C)c2ccccc21	2.7%	0.7	·	·	·	-2.9%
O=Nc1ccc(NOC(=O)c2ccccc2)cc1	?	9.8	-27.1%	-27.7	-1.6%	-2.5%
O=C(Nc1ccc(-n2nncc2-c2ccco2)cc1)c1cccc(F)c1	?	0.0	12.6µM*	12.2	-7.6%	0.9%
Cc1ccc(C2c3sc(=O)[nH]c3SC3C4CC(C5C(=O)N(C(C)C(=O)O)C(=O)C45)C23)cc1 (stereo not drawn)	?	11.4	-1.9%	-89.9*	-0.8%	-3.5%
Cc1nn(Cc2ccccc2)c(Cl)c1C(=O)OCc1nnc(-c2ccccc2)o1	1.6%	4.8	12.6µM*	-13.0	0.6%	0.0%
COc1ccc(C(=O)Nc2ccc(C3=NNC(=O)CC3C)cc2NC(=O)c2ccc(OC)cc2)cc1 (stereo not drawn)	2µM*	-5.2	·	·	·	-1.9%
O=C(Cn1nc(C(F)(F)F)c2c1CCC2)Nc1ccccc1C(F)(F)F	7.8%	-1.6	-9.7%	-100.0*	-4.3%	-5.8%
O=C(c1ccc(Cl)cc1)C1CCCN(Cc2ccc(Oc3ncccn3)cc2)C1 (stereo not drawn)	28.2µM*	·	·	·	·	12.2%
CN(C)c1ccc(N2C(=O)CSC2=S)cc1	2.24µM*	7.9	-16.3%	-9.3	-5.3%	-12.0%
